# PubChem BioAssay AID504332 (National Center for Advancing Translational Sciences (NCATS), 2011)
# About 31,000 (8.9%) of roughly 350,000 compounds were called active. Not shown: some 15% with an inconclusive outcome. The full list was thinned out, with actives kept by preference. Unmarked numbers belong to inactive results. The call rests on the fitted dose curve; in most records, active means well fitted inhibition curve with a large enough effect; inconclusive means small, poorly fitted or top-dose-only effect; inactive means no such curve, though single readings can be large or run the other way.
# Target: Histone-lysine N-methyltransferase EHMT2 (Homo sapiens) (UniProt Q96KQ7)
# Experiment: qHTS Assay for Inhibitors of Histone Lysine Methyltransferase G9a; further: nearly all actives have a fitted effect of over 75% in size
# Conditions: G9a H3K9 monomethylation, AlphaScreen, 2 h; series mostly up to 59 µM; activity, negative = inhibition: at the top concentration
# Outline: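 Quantitative HTS format: methyltransferase activity on a biotin-tagged H3K9 peptide is measured by AlphaScreen, using a rabbit anti-monomethyl-H3K9 antibody with streptavidin donor and anti-IgG acceptor beads. Final levels are 20 nM enzyme, 500 nM peptide, 20 uM SAM; 2 h RT.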
# On the % scale 0 is the no-effect control and ±100 the full control effect; potency means the concentration at half of the fitted maximal effect.
# Chain of Histone-lysine N-methyltransferase EHMT2 (Homo sapiens) (Q96KQ7 913-1193 limits assumed): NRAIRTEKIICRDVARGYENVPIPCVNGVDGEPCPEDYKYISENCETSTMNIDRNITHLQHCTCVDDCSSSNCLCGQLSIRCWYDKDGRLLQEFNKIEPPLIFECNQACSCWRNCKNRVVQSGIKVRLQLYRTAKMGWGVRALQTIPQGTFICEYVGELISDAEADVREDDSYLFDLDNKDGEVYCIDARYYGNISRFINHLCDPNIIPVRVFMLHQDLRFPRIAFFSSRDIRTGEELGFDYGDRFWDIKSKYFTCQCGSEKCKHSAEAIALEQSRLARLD
Structure (SMILES),"activity, negative = inhibition",Potency
CCC(CC)c1nnc(NC(=O)c2nn(C)c(=O)c3ccccc23)s1,1.31% [at 102 µM],–
COc1ccc(-c2nn(-c3ccccc3)cc2C(=O)Nc2nc(CC(C)=O)ns2)cc1,-1.95%,–
O=S(=O)(c1ccc(SCc2ccccc2)nc1)N1CCCCCC1,-5.2% [at 12.7 µM],–
CC(NC(=S)NC1CCCCC1)C(c1ccccc1)N1CCOCC1 (stereo not given),2.9% [at 102 µM],–
CCC(CC)c1nn2cc(-c3ccccc3)nc2s1,30.5%,–
COC(=O)C1=C(C(=O)OC)C(c2cc([N+](=O)[O-])ccc2O)c2sc(=O)[nH]c2S1 (stereo not given),–,44.7 µM (active)
O=C1N(Cc2ccccc2)c2ccc(Cl)cc2C1(O)c1c[nH]c2ccccc12 (stereo not given),-32.9%,–
Cc1ccccc1-c1n[nH]c(=S)n1C,–,10 µM (active)
COc1ccc(Br)cc1/C=N/n1c(C)nnc1C,4.01%,–
CC(=O)c1c(C)n(-c2ccc(N(C)C)cc2)c2ccc(OCC(N)=O)cc12,–,50.1 µM (active)
COc1ccc(OC)c2[nH]c(=O)c(CCNC(=O)C(C)(C)C)cc12,-0.81% [at 102 µM],–
OCCN(Cc1ccccc1)Cc1ccc(Cl)cc1,–,22.4 µM (active)
Cc1cccc(CCNC(=O)c2ccc3c(c2)nc2n3CCC(C)C2)c1 (stereo not given),2.69%,–
Cc1cc(C)cc(OCC(=O)OCC(=O)NC2CCCC2)c1,-28.2% [at 2.33 µM],–
COc1ccccc1S(=O)(=O)NCc1ccc(C(=O)N(C)Cc2ccc(F)cc2)cc1,6.01% [at 2.33 µM],–
CCCOC(=O)C1=C(C)NC2=C(C(=O)C(C(=O)OC)C(C)C2)C1c1ccc(N(C)C)cc1 (stereo not given),–,44.7 µM (active)
Cc1ccccc1NC(=O)Cn1c(=O)n(CCCCC(=O)NCc2ccccc2Cl)c(=O)c2ccccc21,-25.2%,–
CCn1c(SCC(=O)NNC(=O)c2ccc(OC)cc2)nnc1C(C)C,8.24%,–
CN(C)c1ccc(C(CC(=O)O)C(=O)O)cc1 (stereo not given),–,56.2 µM (active)
O=C1C(Cc2ccc(O)cc2)NC(=S)N1Cc1ccccc1 (stereo not given),4.15% [at 102 µM],–
CCN1CCN(Cc2c(O)ccc3oc(C)c(C(=O)Nc4ccc(C)cc4C)c23)CC1,-23.5%,–
O=C(Oc1ccc([N+](=O)[O-])cc1)c1ccc2ccccc2n1,–,12.6 µM (active)
COC(=O)c1ccccc1NC(=O)C(Cc1ccccc1)N1Cc2ccccc2C1=O (stereo not given),-33.9%,–
CC(C)n1ncc2c(C(=O)Nc3ccc(CC#N)cc3)cc(C3CC3)nc21,10% [at 2.33 µM],–

Structure (SMILES),"activity, negative = inhibition",Potency
NC(=O)C1CCN(C(=O)c2ccc(F)c(S(=O)(=O)N3CCOCC3)c2)CC1,2.82% [at 2.33 µM],–
Cc1ccc(S(=O)(=O)n2nc(-c3ccc(Cl)cc3)nc2NCc2ccccc2)cc1,23%,–
Nc1cc(N)nc(SCC(=O)Nc2cccc(S(=O)(=O)N3CCCCC3)c2)n1,-10.4%,–
NC(=O)c1ccsc1NC(=O)COC(=O)COc1ccc(C=O)cc1,-1.54% [at 12.7 µM],–
Cn1c(=O)c2cn(-c3cccc4ccccc34)cc2n(C)c1=O,5.87% [at 2.33 µM],–
Cc1ccc(S(=O)(=O)Nc2nc(CN3CCOCC3)nc3sc(C)c(C)c23)cc1,19.1% [at 2.33 µM],–
O=C(Cn1nc(Cc2cccnc2)c2ccccc2c1=O)N1CCN(c2ccccc2F)CC1,-4.08%,–
O=C(N/N=C/c1c[nH]c2ccccc12)c1ccccc1O,14.7% [at 102 µM],–
O=[N+]([O-])c1ccc(N2CCN(S(=O)(=O)c3ccc4ccccc4c3)CC2)cc1NCc1ccco1,-41.4%,–
COc1cc(N=Cc2c(O)c3ccccc3oc2=O)c(OC)cc1Cl,16.1% [at 0.501 µM],–
COC(=O)c1ccc(OCC(=O)NC(C)(C)C)cc1,4.75% [at 102 µM],–
CCOc1cc(NC(=S)NCc2ccco2)c(OCC)cc1NC(=O)c1ccco1,3.75% [at 102 µM],–
CCOc1ccccc1NC(=O)C1CCCN(S(=O)(=O)c2cn(C)cn2)C1 (stereo not given),11.6%,–
CCCCCn1c(=O)[nH]c2cc(C(=O)NCCN(C)CCCC)ccc2c1=O,-2.06%,–
C=CCNC(=O)COc1coc(CN2CCN(Cc3ccccc3)CC2)cc1=O,18.3% [at 0.501 µM],–
CCCCN(C)CCNC(=O)CSCc1ccc(C)cc1,–,3.55 µM (active)
Cc1ccc(S(=O)(=O)N2CCN(CC(=O)N/N=C/c3cc([N+](=O)[O-])ccc3Cl)CC2)cc1,3.6% [at 102 µM],–
CCN(CC(=O)Nc1ccc(OC)cc1)C(=O)c1ccc(=O)n(Cc2ccccc2)n1,25%,–
CCOC(=O)C1CCN(C(=O)Cc2c(C(=O)O)[nH]c3ccccc23)CC1,16% [at 2.33 µM],–
COc1ccccc1C(CNC(=O)c1cccc(NS(=O)(=O)c2ccc(Br)cc2)c1)N(C)C (stereo not given),-36.2% [at 102 µM],–
Cc1cc(C)cc(NS(=O)(=O)Cc2ccccc2)c1,6.04% [at 102 µM],–
Nc1nc(SCc2cccc(Br)c2)n[nH]1,–,31.6 µM (active)
Cc1c(C)n(Cc2ccc(Cl)cc2)c2ccc(C(=O)NCCCN3CCOCC3)cc12,–,44.7 µM (active)
Cc1ccc(CNC(=O)c2cccc3c2C(=O)c2ccc(N4CCC(C)CC4)cc2S3(=O)=O)cc1,6.64% [at 0.501 µM],–

Structure (SMILES),"activity, negative = inhibition",Potency
COc1cccc(CNC(=O)c2ccc3c(c2)sc2nc(-c4cccc(OC)c4)cn23)c1,-1.93%,–
Cc1cc(C)n2nc(C(=O)OCC(=O)N(C)CC(=O)Nc3ccc(F)cc3)nc2n1,-2.62% [at 12.7 µM],–
NC(=O)C1CCN(C(=O)c2ccc3c(=O)n(Cc4cccc(Br)c4)c(=S)[nH]c3c2)CC1,–,39.8 µM (active)
CC(c1nnc(SCC(=O)Nc2sccc2C#N)n1-c1ccc(Cl)cc1)N(C)C (stereo not given),–,50.1 µM (active)
CC(C(=O)NC1CCCC1)N1CCN(S(=O)(=O)c2ccccc2Cl)CC1 (stereo not given),1.28% [at 0.501 µM],–
COc1ccc(CCNC(=O)CCc2ccccc2O)cc1OC,7.03% [at 0.501 µM],–
N#C/C(=C\N1CCOCC1)S(=O)(=O)c1ccc(Cl)cc1,20.1%,–
CN(Cc1ccccc1)C(=O)COc1ccccc1,-14%,–
O=C(Nc1ccc2c(c1)OCCO2)C1CCCC1,2.92% [at 12.7 µM],–
Cc1cc(SCC(=O)c2ccccc2)nc(SCC(=O)c2ccccc2)n1,52.4% [at 102 µM],–
C/C=C/c1ccc(OCCCCN2CCC(C)CC2)c(OC)c1,-45.5% [at 102 µM],–
CC1CCN(C(=S)c2ccc(-c3ccc(Cl)cc3Cl)o2)CC1,–,8.91 µM (active)
COc1ccc(OCCCC(=O)Nc2cccc(S(=O)(=O)N3CCCCCC3)c2)cc1,-48.2% [at 12.7 µM],–
CN(CC(=O)Nc1ccc(Cl)cc1)C(=O)CNC(=O)c1ccc2ccccc2c1,86.3% [at 102 µM],–
Cn1c(SCC(=O)NC2CCCCC2)nnc1-c1ccc(N)cc1,-1.06% [at 102 µM],–
Cc1ccc(-c2nc(CS(=O)(=O)CC(=O)NCc3ccc4c(c3)OCO4)c(C)o2)cc1,1.88% [at 102 µM],–
CCOCc1nnc(NC(=O)CCS(=O)(=O)Cc2ccccc2)s1,–,79.4 µM (active)
COc1ccc(NC(=O)CCN2CCCC2)c(OC)c1,-43.1%,–
CN(C)c1ccnc2sc3c(=O)n(Cc4ccccc4)cnc3c12,26.4% [at 0.501 µM],–
O=C1[C@@H]2C(Cc3ccc(O)cc3)NC3(C(=O)Nc4ccc(F)cc43)[C@@H]2C(=O)N1c1ccc(F)cc1 (stereo not given in full),-37.6% [at 12.7 µM],–
CCOC(=O)CSc1nccc(N(C)C)c1C#N,–,inactive
CCCCNC(=O)c1cc(-c2ccc(Cl)c(Cl)c2)on1,8.77%,–
O=C(NCCCN1CCOCC1)c1cc(-c2ccc(Cl)cc2)on1,16.3%,–
O=C(O)C1CCCN1S(=O)(=O)c1ccc(Br)cc1 (stereo not given),-11.1% [at 0.501 µM],–

Structure (SMILES),"activity, negative = inhibition",Potency
CCc1ccc2nc3sc(C(=O)Nc4nnc(CC)s4)c(N)c3cc2c1,-8.03% [at 12.7 µM],–
CN(Cc1cccs1)C(=O)CN1C(=O)c2ccccc2S1(=O)=O,-6.03% [at 2.33 µM],–
COc1ccc(NC(=O)CSc2nnc(-c3ccccc3F)n2C2CC2)cc1S(N)(=O)=O,–,44.7 µM (active)
COc1ccc(NC(=O)CSc2nc(N)c(-c3ccccc3)c(=O)[nH]2)cc1,-21.3%,–
Cc1cc(C)cc(NC(=S)NCCc2c[nH]c3ccccc23)c1,–,39.8 µM (active)
COc1ccc(-c2nnc(SCC(=O)Nc3ccc(C(C)C)cc3)nc2-c2ccc(OC)c(OC)c2)cc1OC,-3.65%,–
O=c1[nH]c2ccc(S(=O)(=O)N3CCCC3)cc2[nH]1,2.56% [at 102 µM],–
N#C/C(=C\C1=C(N2CCOCC2)C(=C\c2ccccc2)/CC1)C(=O)Nc1ccccc1F,–,7.08 µM (active)
Cc1c(O)c(C)c2c(c1O)C(=O)C[C@@H](c1ccccc1)O2,17.8% [at 2.33 µM],–
CCOC(=O)/C=c1\s/c(=C\c2ccccc2OC)c(=O)n1CC(=O)N1CCOCC1,-18.7% [at 102 µM],–
COC(=O)CSc1nnc(NC(=O)CCc2ccccc2)s1,12.7%,–
CCOc1cccc2cc(-c3cn4c(n3)sc3cc(C)ccc34)c(=O)oc12,-3.75%,–
O=C(/C=C/c1ccc(N2CCOCC2)cc1)c1ccccc1,96.9% [at 102 µM],–
Cc1ccc(/C=C2\SC(=S)N(CCC(=O)Nc3ccc(O)cc3)C2=O)cc1,9.57% [at 102 µM],–
CC(=O)c1ccc(OCCN2CCOCC2)cc1,–,25.1 µM (active)
CCc1c(C)sc(NC(=O)/C=C/c2ccc3c(c2)OCO3)c1C(=O)OC,88.9%,–
O=C(/C=C/c1cccc([N+](=O)[O-])c1)OCC(=O)N1CCOCC1,12.5% [at 12.7 µM],–
Cc1ccccc1-c1nc2cc(NC(=O)c3cccc(OCCC(C)C)c3)ccc2o1,0.952%,–
Cc1ccc2nnn(Cc3cccc(C(C)(C)C)c3O)c2c1,15.4% [at 2.33 µM],–
O=C(CCCl)Nc1ccc(S(=O)(=O)NCc2ccco2)cc1,-13%,–
Cc1ccccc1C(=O)Nc1nnc(S(=O)(=O)N(C)c2ccc(Cl)cc2)s1,-0.311%,–
COC(=O)c1cc(NC(=O)c2cccnc2)ccc1N1CCOCC1,-2.27% [at 0.501 µM],–
Cc1cc(OCCCCOc2ccc(C#N)cc2)ccc1[N+](=O)[O-],30.7% [at 12.7 µM],–
